# Bioassay records: PubChem BioAssay, NMMLSC
# Most compounds without a hit are left out; they make up all but 2.9% or so of the library.
# Beta2AR agonist: beta2AR agonists driving receptor internalization, primary screen, cell-based, FAP fluorogen, flow cytometry | Beta-2 adrenergic receptor (Homo sapiens), P07550 | Am2.2-beta2AR cells | response, % (no concentration beside the values) | actives 0.43% (n = 340,000) | AID 504454, 2011;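 active = response above a set limit, near 3 SD of response in nonfluorescent compounds, cut at about 42% in these data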
# MEKK2mut PB1 HTS: MEK5 binding signal on mutant MEKK2 PB1, primary screen, biochemical, multiplex bead flow cytometry, Alexa488-MEK5. percent response, % at 10 µM. Alexa488-MEK5 binding to MEKK2 mutant. AID 1530, 2009. actives 0.35% (n = 290,000); in the data active = percent response above about 24%, passing the limit was not always enough
# MEKK2 WT-MEK5: modulators of MEK5 binding to wildtype MEKK2, primary screen, biochemical, multiplex bead flow cytometry, Alexa488-MEK5 | Alexa488-MEK5 binding to MEKK2 WT; actives lie on both sides | binding response (% of control), % at 10 µM | actives 1.1% (n = 290,000) | AID 1531, 2009; in the data active = binding response below about 67% or above about 130%
# MEKK3 PB1 HTS: modulators of MEKK3-MEK5 PB1 binding, primary screen, biochemical, wildtype MEKK3, multiplex bead flow cytometry, Alexa488-MEK5; Mitogen-activated protein kinase kinase kinase 3 (Homo sapiens), Q99759; bead-based flow cytometry, Alexa488-MEK5 binding to MEKK3; actives lie on both sides; 0 = blocked by unlabeled MEK5, 100 = vehicle; binding response (% of control), % at 10 µM; actives 1.4% (n = 290,000);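 active = binding response more than 3 SD above or below the average of its plate-row segment, actives on both sides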;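 note: Alexa488 bead fluorescence after subtracting the streptavidin-only scavenger bead signal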
# Target sequence (Q99759 whole entry, looked up): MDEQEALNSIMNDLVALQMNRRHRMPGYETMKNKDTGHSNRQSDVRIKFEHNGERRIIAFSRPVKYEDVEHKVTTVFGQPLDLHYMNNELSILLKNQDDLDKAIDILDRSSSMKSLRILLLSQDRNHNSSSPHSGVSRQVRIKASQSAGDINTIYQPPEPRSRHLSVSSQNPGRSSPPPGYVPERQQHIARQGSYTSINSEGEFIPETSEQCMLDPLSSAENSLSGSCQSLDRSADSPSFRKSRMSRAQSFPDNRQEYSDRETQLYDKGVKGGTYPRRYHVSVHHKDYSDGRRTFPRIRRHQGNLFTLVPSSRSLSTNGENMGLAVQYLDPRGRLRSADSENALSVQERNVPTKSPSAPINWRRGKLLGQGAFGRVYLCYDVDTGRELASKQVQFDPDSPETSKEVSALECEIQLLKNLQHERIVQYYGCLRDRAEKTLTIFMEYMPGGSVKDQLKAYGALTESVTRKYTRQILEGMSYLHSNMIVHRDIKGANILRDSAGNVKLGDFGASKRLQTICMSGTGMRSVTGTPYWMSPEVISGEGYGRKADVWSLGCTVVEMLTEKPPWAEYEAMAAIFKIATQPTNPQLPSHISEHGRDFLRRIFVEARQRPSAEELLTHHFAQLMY
# GRK2 inh: compounds blocking aptamer binding on GRK2 – biochemical, human GRK2, bead flow cytometry, HTS, primary screen. FAM-aptamer displacement from GRK2. inhibition of aptamer binding, % at 10 µM. Beta-adrenergic receptor kinase 1 (Homo sapiens), P25098. actives 0.59% (n = 330,000). AID 488847, 2010;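 active = inhibition of aptamer binding above 40%, roughly 3 SD of noise, on plates passing a quality check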;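 note: median bead fluorescence of bound FAM aptamer so fluorescent compounds give negative values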
# MEKK2wt confirm: modulators of MEK5 binding to wildtype MEKK2, confirmation, biochemical, single concentration, multiplex bead flow cytometry; shares compounds with MEKK3 PB1 HTS; Alexa488-MEK5 binding to MEKK2 WT; actives lie on both sides; binding response (% of control), % at 10 µM; actives 2.4% (n = 5,900); in the data active = binding response below about 16% or above about 210%; inactive = in between
# MEKK2mut-MEK5: mutant MEKK2 PB1-MEK5 binding signal retest – biochemical, single concentration, multiplex bead flow cytometry, confirmation; percent response, % at 10 µM; Alexa488-MEK5 binding to MEKK2 mutant; actives 2% (n = 5,900); shares compounds with MEKK3 PB1 HTS; in the data active = percent response mostly above about 71%, no sharp cut-off; inactive = mostly below about 38%;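 note: higher means compound restores mutant binding toward wildtype level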
# MEKK3 confirm: MEKK3 wild-type PB1 binding to MEK5, inhibitors, confirmation, biochemical, bead multiplex flow cytometry, single concentration, wildtype; shares compounds with MEKK3 PB1 HTS; Alexa488-MEK5 binding to MEKK3; active compounds read low; binding response (% of control), % at 10 µM; actives 1.8% (n = 5,900); AID 1894, 2009;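 active = binding response below 72% of control, or above a set upper limit, though filed actives all read lower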;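 note: 100% = DMSO only wells and 0% = binding blocked by excess unlabeled MEK5; lower values mean stronger disruption of MEK5 binding to MEKK3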
# An asterisk follows results filed as active; x = no result given; [ ] = another dose, or the depositor's remark.
SMILES,Beta2AR agonist,MEKK2mut PB1 HTS,MEKK2 WT-MEK5,MEKK3 PB1 HTS,GRK2 inh,MEKK2wt confirm,MEKK2mut-MEK5,MEKK3 confirm
O=C1c2ccccc2-c2nc3ccccc3nc21,-8,-27,72,67*[inhibitor],0,94,-7,99
Clc1ccc(-c2nnc(CCc3ccccc3)o2)c(Cl)c1,-2,-12,62,55*[inhibitor],0,102,-4,99
CNC[C@H](CC1CCCCC1)NC[C@H](CO)NCC1(c2ccccc2)CC1,5,-1,114,103,2,x,x,x
N#Cc1nc(-c2ccccc2)oc1NCC1CCCO1 (configuration not stated),-7,0,112,147*,0,92,-8,96
Cc1cc(C)n2nc(C(=O)OCC(=O)c3ccccc3Cl)nc2n1,-6,x,x,x,5,x,x,x
Nc1nonc1C(=O)NCCNCc1ccccc1OCc1ccccc1F,-7,8,124,123*,x,113,14,103
COc1ccc(/C=C/C(=O)NCCCN2CCOCC2)cc1,1,-3,99,100,0,x,x,x
COc1ccccc1OCCSc1nc2ccccc2c(=O)[nH]1,-2,3,107,107,0,x,x,x
CN1CCN(S(=O)(=O)c2ccc(NC(=O)c3ccc(Br)o3)cc2)CC1,-1,-9,51,41*[inhibitor],3,111,10,110
COc1ccc(C)cc1N(C)C(=O)Cc1c(C(=O)O)n(C)c2ccccc12,-18,6,103,103,0,x,x,x
COc1cccc2c1NC(C(=O)O)C1CC=CC21 (configuration not stated),7,-40,29*[inhibitor],79,100*,86,-9,84
O=C(Nc1ccon1)c1cccc(C(F)(F)F)c1,-12,-3,77,70*[inhibitor],0,96,-4,102
Cc1cc(C)n(S(=O)(=O)c2ccc3oc(=O)ccc3c2)n1,-5,-4,95,100,30,x,x,x
COc1ccc(C2NCCc3c2[nH]c2ccccc32)cc1CN1CCc2cc(OC)c(OC)cc2C1C (configuration not stated),32,20,172*,107,x,216*,81*,117
COc1cc(C(=O)OCC2CC(c3ccccc3)=NO2)cc(OC)c1OC (configuration not stated),4,280*,93,101,0,100,0,104
COc1ccc(N2CCN(C3CCCN(C(=O)CN4CCOC4=O)C3)CC2)cc1 (configuration not stated),-2,7,106,102,20,x,x,x
O=C(c1ccc(Cl)cc1)[C@@H]1[C@@H]2C(=O)N(c3cccc4ccccc34)C(=O)[C@@H]2C2c3ccccc3C=NN21 (some centres not stated),-16,1,109,153*,3,101,-8,100
O=C(CC1C(=O)NCCN1CC1CCCCC1)NCc1ccc(Cl)cc1 (configuration not stated),-2,26,147*,117,0,118,12,106
CCN=C1NN=C(c2cc(C)n(CCc3ccccc3)c2C)CS1,10,12,130,106,x,x,x,x
CNC(=O)c1cc2ccccc2o1,2,7,119,124*,0,91,-6,90
CC(C)(C)c1ccc(OCCCCCCN2CCNCC2)cc1,38,x,x,x,0,x,x,x
COc1ccccc1CNS(=O)(=O)c1cc(C(=O)NCC2CCCO2)c(Cl)cc1Cl (configuration not stated),8,x,x,x,1,x,x,x
CS(=O)(=O)c1ccccc1-c1nnc(NC(=O)c2cccc(N3C(=O)CCC3=O)c2)o1,-9,x,x,x,0,x,x,x
CCc1noc(C)c1C(=O)OCC(=O)Nc1cccc(C)c1,-1,x,x,x,1,x,x,x
CC(Nc1cc(N2CCNCC2)ccc1[N+](=O)[O-])c1ccccc1 (configuration not stated),6,4,132,163*,0,129,28,106
SMILES,Beta2AR agonist,MEKK2mut PB1 HTS,MEKK2 WT-MEK5,MEKK3 PB1 HTS,GRK2 inh,MEKK2wt confirm,MEKK2mut-MEK5,MEKK3 confirm
COc1ccc2c(c1)[nH]c1c(N3CCN(Cc4ccc5c(c4)OCO5)CC3)ncnc12,18,8,152*,114,0,146,33,107
O=C(CSc1nnc(-c2cccs2)n1Cc1ccccc1)NCc1ccc2c(c1)OCO2,-7,-9,90,76*[inhibitor],0,103,1,105
Cc1ccc(NC(=O)c2nc[nH]c2C(=O)N2CCC(C)CC2)cc1,4,3,97,99,0,x,x,x
COC(=O)c1ccc2c(=O)n(CCCCCC(=O)NCc3ccc4c(c3)OCO4)c(=O)[nH]c2c1,6,-12,66,65*[inhibitor],0,103,7,101
O=C(NCc1ccco1)NC12CC3CC(CC(C3)C1)C2,-7,-13,91,81*[inhibitor],0,98,0,97
Cc1cc(N/N=C2/CCCc3ccccc32)nc2ccccc12,12,28,160*,108,1,154,28,109
CCN(CC)c1ccc(C=Nc2ccc(OC)c(S(=O)(=O)N3CCOCC3)c2)c(O)c1,7,x,x,x,7,x,x,x
COCCC(=O)N1CCC(Oc2ccc(C(=O)N3CCCCC3CCO)cc2)CC1 (configuration not stated),-1,3,102,101,4,x,x,x
O=C(N/N=C\c1cn[nH]c1-c1ccc(Cl)cc1)c1cccs1,-1,-30,60*[inhibitor],71*[inhibitor],5,108,13,108
